Where “and” joins values, the source holds several entries; their conditions need not be identical. Identical values can stand only once. Compounds without any hit were thinned out: in the full panel of roughly 79,000, 15% have a hit. Calls of active or inactive are those of the source. Rule as the data show it: active = growth inhibition above about 70%; inactive = the rest.
How the values were obtained:
[1] = NCI Yeast Anticancer Drug Screen. Data for the rad52 strain (AID 147);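 also: 0% = growth of vehicle-treated control cultures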; settings: S. cerevisiae rad52 mutant growth inhibition, active compounds read high
How it was run: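 Genetically altered yeast (DNA damage repair defect) treated with compound; inhibition calculated relative to vehicle.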

[2] = NCI Yeast Anticancer Drug Screen. Data for the rad50EPP+ strain (AID 151);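 also: 0% = growth of vehicle-treated control cultures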; settings: S. cerevisiae rad50 mutant strain, active compounds read high
How it was run: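 Strain rad50EPP+; compound exposure; % growth inhibition vs vehicle.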

[3] = NCI Yeast Anticancer Drug Screen. Data for the mgt1 strain (AID 153); settings: S. cerevisiae mgt1 mutant growth inhibition, active compounds read high
How it was run: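 Read-out: yeast growth inhibition vs vehicle control. Strain mgt1, drawn from a panel altered in DNA damage repair or cell cycle control.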

[4] = NCI Yeast Anticancer Drug Screen. Data for the rad50 strain (AID 155);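 also: 0% = growth of vehicle-only cultures of the same strain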; settings: S. cerevisiae rad50 strain growth inhibition, active compounds read high
How it was run: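 Readout: growth inhibition relative to vehicle-treated cultures. Compound exposure was carried out in a genetically defined yeast strain deficient in DNA damage repair.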

[5] = NCI Yeast Anticancer Drug Screen. Data for the mec2-1 strain (AID 157); settings: S. cerevisiae mec2-1 strain, active compounds read high
How it was run: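 Cells of the genetically defined mec2-1 yeast strain are incubated with test compound. Inhibition of growth is calculated against vehicle-treated controls.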

[6] = NCI Yeast Anticancer Drug Screen. Data for the sgs1 mgt1 strain (AID 161);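 also: 0% = growth of cultures given vehicle only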; settings: S. cerevisiae sgs1 mgt1 strain, active compounds read high
How it was run: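 Inhibition of yeast growth, normalised to vehicle-treated controls, is reported for a strain bearing genetic alterations in DNA damage repair.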

[7] = NCI Yeast Anticancer Drug Screen. Data for the CLN2oe strain (AID 163);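 also: 0% = growth of vehicle-only control cultures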; settings: S. cerevisiae CLN2oe strain, active compounds read high
How it was run: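 Strain altered in cell-cycle control, incubated with compound; growth compared to solvent-treated controls.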

[8] = NCI Yeast Anticancer Drug Screen. Data for the cln2 rad14 strain (AID 165);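 also: 0% = growth equal to vehicle treated cultures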; settings: S. cerevisiae cln2 rad14 strain, active compounds read high
How it was run: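 The screen exposed genetically defined yeast (cln2 rad14) to test compounds and scored growth inhibition relative to vehicle-treated controls.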

[9] = NCI Yeast Anticancer Drug Screen. Data for the bub3 strain (AID 167); settings: S. cerevisiae bub3 mutant strain, active compounds read high
How it was run: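 Readout: yeast growth inhibition, expressed relative to vehicle-only wells. The test organism is a mutant strain from a panel with lesions in DNA repair or checkpoint genes.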

[10] = NCI Yeast Anticancer Drug Screen. Data for the wt2 strain (AID 169);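 also: 0% = growth of vehicle-treated yeast cultures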; settings: S. cerevisiae wt2 strain growth inhibition, active compounds read high
How it was run: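 Steps: yeast strain treated with compound; growth recorded; inhibition calculated relative to cultures given vehicle alone.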

[11] = NCI Yeast Anticancer Drug Screen. Data for the mlh1 strain (AID 171);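 also: 0% = growth of vehicle-treated control cultures of the same strain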; settings: S. cerevisiae mlh1 strain growth inhibition, active compounds read high
How it was run: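 Yeast screen: mutant strain plus compound, growth scored against vehicle control wells.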

[12] = NCI Yeast Anticancer Drug Screen. Data for the sgs1 strain (AID 173);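 also: 0% = growth of vehicle-only control cultures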; settings: S. cerevisiae sgs1 mutant, active compounds read high
How it was run: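 Inhibition of yeast growth served as the measure. The mutant strain was treated with each compound, and growth was normalised to cultures receiving vehicle alone.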

[13] = NCI Yeast Anticancer Drug Screen. Data for the mlh1 rad18 strain (AID 175); settings: S. cerevisiae mlh1 rad18 strain growth inhibition, active compounds read high
How it was run: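 Compound-treated yeast growth, normalised to vehicle controls. Strain bears defined DNA repair mutations.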

[14] = NCI Yeast Anticancer Drug Screen. Data for the rad18 strain (AID 177); settings: S. cerevisiae rad18 mutant growth inhibition, active compounds read high
How it was run: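 Inhibition values reflect reduced yeast growth compared with vehicle-treated controls, using a strain engineered with a DNA damage repair defect.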

[15] = at 5.0 µM (retest, dose inferred, filed as 0.5)
[16] = at 50.0 µM (retest, dose inferred, filed as 5.0)

Measured: growth inhibition

CN(C)CCSC1=Nc2ccc(Cl)cc2C(c2ccccc2Cl)=NC1
active: [12]; at 100.0 µM 70%
inactive: [1]; at 1.2 µM -1% | [1]; at 3.7 µM -8% | [1]; at 11.0 µM 3% | [1]; at 33.0 µM 4% | [1]; at 100.0 µM 51% | [2]; at 1.2 µM -3% | [2]; at 3.7 µM -2% | [2]; at 11.0 µM -2% | [2]; at 33.0 µM -3% | [2]; at 100.0 µM 0% | [3]; at 1.2 µM -2% | [3]; at 3.7 µM -1% | [3]; at 11.0 µM 0% | [3]; at 33.0 µM 6% | [3]; at 100.0 µM 66% | [4]; at 1.2 µM -1% | [4]; at 3.7 µM 2% | [4]; [15] 12% | [4]; at 11.0 µM 2% | [4]; at 33.0 µM 8% | [4]; [16] 47% | [4]; at 50.0 µM 61.8% and 39.5% | [4]; at 100.0 µM 51% | [5]; at 1.2 µM -2% | [5]; at 3.7 µM -2% | [5]; [15] 3% | [5]; at 11.0 µM 0% | [5]; at 33.0 µM 9% | [5]; [16] 12% | [5]; at 50.0 µM -4.25% and -24.8% | [5]; at 100.0 µM 33% | [6]; [15] 11% | [6]; [16] 47% | [6]; at 50.0 µM 50% and 24.2% | [7]; at 1.2 µM -1% | [7]; at 3.7 µM -1% | [7]; at 11.0 µM 4% | [7]; at 33.0 µM 15% | [7]; at 100.0 µM 24% | [8]; [15] 4% | [8]; [16] 8% | [8]; at 50.0 µM 15.7% and -4.25% | [9]; at 1.2 µM -1% | [9]; at 3.7 µM -3% | [9]; [15] 0% | [9]; at 11.0 µM -3% | [9]; at 33.0 µM 9% | [9]; [16] 52% | [9]; at 50.0 µM 61.9% and 10.9% | [9]; at 100.0 µM 50% | [10]; at 1.2 µM -3% | [10]; at 3.7 µM -3% | [10]; at 11.0 µM -8% | [10]; at 33.0 µM -6% | [10]; at 100.0 µM 63% | [11]; at 1.2 µM -1% | [11]; at 3.7 µM -4% | [11]; at 11.0 µM -1% | [11]; at 33.0 µM -27% | [11]; at 100.0 µM 64% | [12]; at 1.2 µM -2% | [12]; at 3.7 µM -1% | [12]; at 11.0 µM 0% | [12]; at 33.0 µM 16% | [13]; [15] 4% | [13]; [16] 28% | [13]; at 50.0 µM 40.2% and 7.1% | [14]; at 1.2 µM -2% | [14]; at 3.7 µM -1% | [14]; at 11.0 µM 6% | [14]; at 33.0 µM 15% | [14]; at 100.0 µM 47%
